# Screens: PubChem, The Scripps Research Institute Molecular Screening Center
# CHRM1 antagonist: antagonists of human M1 muscarinic receptor. CHO-K1 hM1, Fluo-8 calcium fluorescence, ACh EC80 antagonist. inhibition, % at 3 µM. 1.3% of 360,000 active. AID 588852;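 active = percent inhibition above its own plate's cutoff, namely the mean of that plate's compound wells plus 3 SD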;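 also: peak over basal fluorescence ratio during 140 s after agonist addition; 0% = ACh EC80 plus DMSO and 100% = DMSO alone without agonist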
# Target sequence (P11229 whole entry, looked up): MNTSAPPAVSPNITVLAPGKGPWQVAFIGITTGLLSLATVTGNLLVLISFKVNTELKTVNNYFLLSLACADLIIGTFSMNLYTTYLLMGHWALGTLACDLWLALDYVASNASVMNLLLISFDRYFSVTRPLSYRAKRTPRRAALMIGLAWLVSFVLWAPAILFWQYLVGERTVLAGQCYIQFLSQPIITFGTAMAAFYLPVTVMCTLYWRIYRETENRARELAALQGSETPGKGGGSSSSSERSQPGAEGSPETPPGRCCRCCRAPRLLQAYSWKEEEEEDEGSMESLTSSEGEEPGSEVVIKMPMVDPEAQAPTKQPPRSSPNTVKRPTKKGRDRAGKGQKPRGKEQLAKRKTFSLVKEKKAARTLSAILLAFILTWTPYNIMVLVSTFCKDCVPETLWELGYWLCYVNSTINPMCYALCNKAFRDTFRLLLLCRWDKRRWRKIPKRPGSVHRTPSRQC
# CHO-K1 Ca antag: nonselective inhibitor or artifact in parental CHO-K1 cells | AID 602250 | inhibition, % at 3 µM | ATP-induced calcium, Fluo-8 fluorescence | 0.6% of 360,000 active;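 active = inhibition above a per-plate cutoff, the plate's mean sample inhibition plus 3 SD, cut at about 24% in these data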;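 also: 0% = DMSO plus EC80 ATP and 100% = DMSO alone without ATP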
# M1 ag: agonists of human M1 muscarinic receptor; CHO-K1 hM1, Fluo-8 calcium fluorescence, agonist mode; 0% DMSO, 100% acetylcholine EC100; activation, % at 3 µM; 0.33% of 360,000 active; AID 588814;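 active = activation above the run's mean compound activation plus 3 SD, cut at about 16% in these data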;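 also: peak over basal fluorescence ratio within a 140 s kinetic read after compound addition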
# M1 PAM parental: nonselective activator or artifact in parental CHO-K1 calcium assay; 0.02% of 360,000 active; activation, % at 3 µM; ATP EC20, Fluo-8 calcium fluorescence; 0% at ATP EC20, 100% at ATP max;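 active = activation above the run cutoff, the mean activation of all test compounds plus 3 SD, cut at about 40% in these data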;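 also: peak over basal fluorescence ratio in a 140 s read after ATP addition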
# CHO-K1 Ca ag: counter-screen for M1 agonists: effect in parental CHO-K1 cells. activation, % at 3 µM. Fluo-8 calcium fluorescence; scaled to maximal ATP response, vehicle zero. AID 602248. 0.48% of 360,000 active; in the data active = activation above about 15%;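 also: untransfected CHO-K1 host cells lacking M1 receptor as counterscreen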
# CHRM1 PAM: positive allosteric modulators of human M1 muscarinic receptor; P11229; CHO-K1 hM1, Fluo-8 calcium fluorescence, ACh EC20; 0% = ACh EC20, 100% = maximal ACh; activation, % at 3 µM; 0.088% of 360,000 active; in the data active = activation above about 19%, passing the limit was not always enough
# * = called active by the depositor; . = no result given. The list is not random: actives were taken first. Their share in the collection is about 2.3%.
SMILES,CHRM1 antagonist,CHO-K1 Ca antag,M1 ag,M1 PAM parental,CHO-K1 Ca ag,CHRM1 PAM
O=C(NCCCn1ccnc1)c1cc(-c2cccnc2)nc2ccc(Br)cc12,-0.6,-2.3,-6.5,4.3,17.3*,7.5
COc1ccc(CC(=O)OCC(=O)Nc2cccnc2Cl)cc1OC,34.7*,-7.0,6.3,9.0,0.6,0.6
CN(C)CCCN(C(=O)c1cccs1)c1nc(-c2ccccc2)cs1,40.7*,-11.4,19.1*,11.5,1.8,-12.5
C=CCc1cccc(CNc2cnc3ccccc3c2)c1O,40.4*,38.5*,1.7,-22.7,9.3,-11.8
O=C(OCC#CCSc1nnc(-c2ccncc2)o1)c1cccs1,1.1,-6.2,-7.7,18.0,17.4*,5.0
Cc1cc(NC(=O)CN2C(=O)NC(C)(c3ccc(OC(F)F)cc3)C2=O)no1 (stereo not given),6.5,-14.3,17.2*,27.2,8.8,7.1
COc1ccc(C)cc1NC(=O)C(OC(=O)CNC(=O)c1cccc(F)c1)c1ccccc1 (stereo not given),-4.2,30.6*,-6.7,-16.4,-0.1,11.5
COC(=O)c1sc(NC(=O)c2cccc([N+](=O)[O-])c2)c(C(N)=O)c1C,0.6,-6.4,-3.8,12.4,0.1,3.8
Cn1cc(C(=O)c2ccc(Cl)cc2)cc1-c1nc2ccccc2n1C,23.7*,3.1,0.4,-0.1,9.1,-14.5
COC(=O)c1cc(S(=O)(=O)N2CCC(c3cc(OC)ccc3OC)C2)c[nH]1 (stereo not given),23.4,10.5,5.4,-6.9,15.8*,-10.6
Cn1ccsc1=NC(=O)c1ccc(OC(F)(F)F)cc1,-25.8,-7.2,1.5,-0.2,0.5,14.9
COCc1ccc(CN2CCCCC2C(=O)Nc2ccc(Oc3ccccc3)nc2)o1 (stereo not given),47.4*,-8.8,-5.4,14.4,1.7,-21.5
Cc1ccc(S(=O)(=O)NC(=O)c2ccc(Br)o2)cc1,2.1,-9.6,-1.2,7.3,0.1,4.1
CC(=O)c1cccc(NC(=O)C(C)OC(=O)c2cccc(S(=O)(=O)N3CCN(C)CC3)c2)c1 (stereo not given),70.8*,-9.7,67.6*,-0.2,0.6,-24.4
COc1ccc(N/N=C(\C#N)C(=N)N2CCCCC2)cc1,-8.6,-3.5,-3.2,12.7,0.2,4.1
COc1ccc2nc(C)cc(NCc3ccc(F)cc3)c2c1,28.7*,4.5,2.4,15.7,3.8,-10.2
Cc1ccc(-c2cc(C(F)F)n3ncc(C(=O)Nc4ccc(S(=O)(=O)Nc5ccccc5C)cc4)c3n2)cc1,-15.5,20.5,-2.7,-8.2,0.1,-1.0
COc1ccc(-c2sc3ccccc3c2-c2cc(OC)ccc2C=O)cc1,.,-17.6,.,8.7,1.2,.
CCCNC(=O)c1ccc(N2CCC3(CC2)CC(c2ccccc2)=NO3)c(NC(=O)c2ccccc2)c1,32.0*,-2.8,-7.6,8.5,1.7,-21.8
O=S(=O)(/N=C(\c1ccccc1F)N1CCCCC1)c1ccccc1,-12.5,-5.0,-5.4,24.9,0.8,8.7
O=C(CSc1n[nH]c(=O)n1C1CC1)Nc1ccccc1,-1.2,5.6,-1.6,14.8,0.2,6.1
Nc1cccc2c1C(=O)N(C(=O)c1cccc(S(=O)(=O)N3CCCCCC3)c1)C2=O,-22.4,28.5*,-0.5,-5.5,0.0,5.0
COc1cc(C(=O)Nc2ccc(-n3cnnn3)c(C)c2)cc(OC)c1OC,-3.4,24.4*,3.2,-7.0,0.8,3.0
CN(CC(=O)NC1CCN(Cc2ccccc2)CC1)S(=O)(=O)c1ccc(Cl)cc1,-5.9,-7.2,-6.5,-4.8,0.5,5.8
Cc1cc(C)n2nc(C(F)(F)F)c(-c3ccccc3)c2n1,-10.7,-17.7,-5.6,17.9,-1.0,4.2
SMILES,CHRM1 antagonist,CHO-K1 Ca antag,M1 ag,M1 PAM parental,CHO-K1 Ca ag,CHRM1 PAM
O=C(C[C@@H]1C/C=C\CCC(=O)O[C@H](c2ccccc2)CNC1=O)N[C@H](CO)Cc1ccccc1,2.8,-17.1,17.9*,19.3,6.2,5.7
O=C(NCCN1CCCCC1)/C(=C/c1ccco1)NC(=O)c1ccccc1,-27.8,-18.0,-1.8,15.2,0.1,31.2*
COc1cccc(C=Cc2nccc3ccccc23)c1OC,1.7,13.8,-3.8,-6.2,0.4,-3.7
CC(C)C[C@H]1CN(CCCC[C@@H]2CNC(=O)C(=O)N2CCc2ccccc2)C(=O)C(=O)N1CCc1ccc(O)cc1,.,-7.4,.,12.2,0.1,.
COc1ccc(-c2cc(C(=O)N3CCN(c4ccccc4O)CC3)c3ccccc3n2)cc1OC,46.2*,15.1,-1.7,8.2,6.3,-11.6
CC(=O)c1cccc(NC(=O)COc2ccccc2)c1,4.4,31.9*,1.3,-7.9,-0.1,10.1
O=[N+]([O-])c1ccc(Cn2cc(-c3cccc(C(F)(F)F)c3)nn2)cc1,-5.9,-16.9,-6.8,19.9,-0.6,3.0
OC(CN1CCOCC1)Cn1cnc2ccccc21 (stereo not given),-11.5,-8.9,-2.0,8.2,1.1,6.7
O=C1CN(C(=O)COC(=O)c2oc3ccccc3c2COc2ccccc2)c2ccccc2N1,-2.3,4.3,-4.2,-4.6,-0.3,2.1
Cc1cc(C)cc(-c2nnc(SCC(=O)NCC3CCCO3)o2)c1 (stereo not given),-24.5,-15.7,0.7,12.7,0.2,28.4*
OC1c2cc(Br)ccc2N=C2CCCN21 (stereo not given),-3.8,-5.1,-7.4,0.0,0.5,9.0
C[C@H](CO)N1C[C@H](C)[C@@H](CN(C)Cc2ccccc2)Oc2c(NC(=O)C3CC3)cccc2C1=O,-23.7,2.4,2.3,-2.6,-0.7,19.4
Cc1ccccc1OCC(=O)NCC(c1ccco1)N1CCCCC1 (stereo not given),27.8*,8.2,-6.5,-12.5,0.2,-13.5
CCOc1ccc2[nH]c3c(N4CCc5ccccc5C4)ncnc3c2c1,-11.7,-4.7,0.0,7.2,2.2,21.4
O=C(Nc1ccccc1N1CCOCC1)c1ccc(S(=O)(=O)NCc2ccco2)cc1,-11.0,-21.5,-4.0,26.2,0.8,7.0
Cc1nc2ccccc2n1Cc1ccc(Cl)cc1,21.0,33.2*,4.0,-11.6,9.2,-17.5
Cn1nc(C(C)(C)C)cc1C(=O)NCc1cc(F)cc2c1OCOC2,40.9*,30.7*,6.2,-13.6,15.3*,-4.3
COc1ccc(-n2nc3c(c2NC(=O)c2ccccc2S(=O)(=O)C(F)F)CS(=O)(=O)C3)cc1,-5.3,-5.9,-1.2,3.3,2.7,7.1
Cc1ccc(NS(=O)(=O)c2ccc(-n3cccn3)cc2)c(C)c1,4.2,-11.6,4.0,11.6,8.6,-3.3
CCNC(=S)NC1CC2CCCC(C1)N2CCc1ccccc1 (stereo not given),72.4*,-6.8,-8.3,10.1,0.2,-27.5
